The source of these data is PubChem BioAssay.

Active and inactive are the calls of the source.

Experiment [1] has as its system Plasmodium falciparum Sir2 (PF13_0152, Sir2A). Kind of experiment: Plasmodium falciparum Sir2A binding compounds – biochemical, small-molecule microarray, 635 nm fluorescence, primary screen (AID 1098).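 Further: score merges spot fluorescence intensity with its signal-to-noise ratio.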 The conditions noted are these: fluorescence 635 nm, higher = more signal.
The nature of experiment [2]: probe aDKK1 binding to arrayed compounds – biochemical, biotinylated probe, 635/667 nm fluorescence, primary screen (AID 1099).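 Further: score merges 667nm spot fluorescence with signal to noise across triplicate slides.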 The note with it: small-molecule microarray, higher = more signal.
Experiment [3] is described as follows: probe aCHRDL2 binding to arrayed compounds – biochemical, biotinylated probe, 635/667 nm fluorescence, primary screen (AID 1100). The conditions noted are these: small-molecule microarray, higher = more signal.
Experiment [4] in a line: change in splice reporter luminescence, either direction, cell-based, HEK293, spliceosome inhibition project, primary screen (AID 1101).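 Further: HEK293 cells carrying a splicing-competent luciferase reporter gene; test concentration not given here.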 The conditions noted are these: HEK293 splicing luciferase reporter, 24 h, higher = more signal, called active from +8 up or from −8 down.
Experiment [5] addresses Fibroblast growth factor 10 (Homo sapiens) (UniProt O15520). Kind of experiment: compounds binding fibroblast growth factor 10 – biochemical, small-molecule microarray, 635 nm fluorescence, primary screen (AID 1102). The note with it: FGF10 binding, fluorescence 635 nm, higher = more signal.
Experiment [6] deals with glycogen synthase kinase-3 (GSK3A per assay name; protocol says GSK3B). Kind of experiment: compounds binding glycogen synthase kinase-3 – biochemical, small-molecule microarray, 635 nm fluorescence, GSK3A, primary screen (AID 1103). Further: the record names both GSK3A and GSK3B. The note with it: fluorescence 635 nm, higher = more signal.
Experiment [7] has as its target Epidermal growth factor receptor (Homo sapiens) (UniProt P00533). Kind of experiment: compounds binding epidermal growth factor receptor – biochemical, small-molecule microarray, 635 nm fluorescence, primary screen (AID 1104).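 Further: score merges 667 nm emission intensity with spot signal to noise over triplicate slides.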 The note with it: EGFR binding, higher = more signal.
For experiment [8], the target named is Follistatin-related protein 3 (Homo sapiens) (UniProt O95633). Kind of experiment: compounds binding follistatin-related protein 3 – biochemical, small-molecule microarray, 635 nm fluorescence, primary screen (AID 1105).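 Further: score merges emission near 667 nm and signal to noise per printed spot across three slides.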 The note with it: FSTL3 binding, higher = more signal.
Follistatin-related protein 3 (Homo sapiens), sequence (O95633 whole entry, looked up): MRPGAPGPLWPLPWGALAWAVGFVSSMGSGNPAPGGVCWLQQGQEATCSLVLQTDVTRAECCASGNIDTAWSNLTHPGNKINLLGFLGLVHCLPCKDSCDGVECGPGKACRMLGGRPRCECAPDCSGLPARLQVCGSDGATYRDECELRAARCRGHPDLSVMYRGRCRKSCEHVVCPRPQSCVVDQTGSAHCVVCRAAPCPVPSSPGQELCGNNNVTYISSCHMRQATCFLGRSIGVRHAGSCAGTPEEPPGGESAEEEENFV
In experiment [9] the target is Dickkopf-related protein 1 (Homo sapiens) (UniProt O94907). Kind of experiment: small molecules binding DKK1 protein – biochemical, small-molecule microarray, 635 nm fluorescence scan, primary screen (AID 1106).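 Further: score merges emission near 667 nm with signal to noise over three replicate slides.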 The note with it: higher = more signal.
Dickkopf-related protein 1 (Homo sapiens), sequence (O94907 whole entry, looked up): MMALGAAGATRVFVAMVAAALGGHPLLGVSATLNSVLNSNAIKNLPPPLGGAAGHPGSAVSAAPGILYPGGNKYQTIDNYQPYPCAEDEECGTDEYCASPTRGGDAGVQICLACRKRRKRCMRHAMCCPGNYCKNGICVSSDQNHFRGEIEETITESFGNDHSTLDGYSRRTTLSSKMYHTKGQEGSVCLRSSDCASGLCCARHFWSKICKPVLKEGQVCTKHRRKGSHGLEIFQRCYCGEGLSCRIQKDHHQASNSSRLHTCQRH
For experiment [10], the system named is Inhibin beta A chain (activin A). Kind of experiment: small molecules binding activin A – biochemical, small-molecule microarray, 635 nm fluorescence scan, primary screen (AID 1107).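 Further: mouse activin A protein probed at 4.33 µg/mL on printed slides; score merges bound-protein fluorescence near 667 nm with spot signal-to-noise.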 The note with it: INHBA, higher = more signal.
The test system of experiment [11] is Human papillomavirus type 1a protein E7 (residues 44-93). Kind of experiment: small molecules binding HPV E7 44-93 – biochemical, small-molecule microarray, residues 44-93, 635 nm fluorescence, primary screen (AID 1108).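 Further: E7 fragment applied at 1 µg/mL in TBST for 1 h at 4 C; score combines spot fluorescence with its signal to noise ratio.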 The conditions noted are these: fluorescence 635 nm, higher = more signal.
The nature of experiment [12]: hepatitis C replication reporter changes, two-sided – Huh7 cells, luciferase reporter, HCV replication inhibitor project, primary screen (AID 1109).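 Further: huh7 hepatoma cells harbouring a luciferase neomycin HCV replicon reporter; luciferase luminescence as measure of HCV replicon replication; test concentration not given here.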 The note with it: Huh7 HCV replicon luciferase reporter, 48 h; higher = more signal. (Reporter assays use an easily measured gene product as a stand-in for the process of interest.)
Experiment [13] concerns the target Left-right determination factor 2 (Homo sapiens) (UniProt O00292). Kind of experiment: small molecules binding LEFTY2 protein – biochemical, small-molecule microarray, 635 nm fluorescence scan, primary screen (AID 1110). The conditions noted are these: higher = more signal.
Experiment [14] addresses Calmodulin-1 (Homo sapiens) (UniProt P0DP23). Kind of experiment: small molecules binding calmodulin-1 with EGTA – biochemical, small-molecule microarray, Cy5-labelled CALM1, profiling panel (AID 1111).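 Further: labelled calmodulin applied in Tris saline Tween buffer holding calcium plus EGTA and DTT.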 The note with it: Cy5-CALM1 binding fluorescence, higher = more signal.
Experiment [15] shares this target. Kind of experiment: small molecules binding Ca-loaded calmodulin-1 – biochemical, small-molecule microarray, Cy5-labelled CALM1, plus calcium, artefact control for SMM control-protein annotation, profiling panel (AID 1112).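 Further: score merges spot fluorescence with signal to noise from triplicate slides.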 The conditions noted are these: Cy5-CALM1 binding fluorescence, higher = more signal.
Experiment [16] can be described thus: probe aWnt5a binding to arrayed compounds – biochemical, biotinylated probe, 635/667 nm fluorescence, primary screen (AID 1113).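 Further: score merges 667 nm fluorescence intensity with signal-to-noise per printed feature.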 The conditions noted are these: small-molecule microarray, higher = more signal.
The nature of experiment [17]: probe aShh binding to arrayed compounds – biochemical, biotinylated probe, 635/667 nm fluorescence, primary screen (AID 1114).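 Further: probe is biotin-labelled aShh protein from a stem cell growth factor screen; measures binding of labelled protein to compounds printed on the slide; score merges feature fluorescence at 667 nm with signal-to-noise.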 The note with it: small-molecule microarray, higher = more signal.
Experiment [18] in a line: probe aNog binding to arrayed compounds – biochemical, biotinylated probe, 635/667 nm fluorescence, primary screen (AID 1115).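 Further: probe is biotinylated aNog protein used at 0.15 µg/mL for 1 h at 4 C; z-score combines 667 nm fluorescence of each spot with its signal to noise.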 The conditions noted are these: small-molecule microarray, higher = more signal.
Experiment [19] concerns the target Torsin-1A-interacting protein 1 (Homo sapiens) (UniProt Q5JTV8). Kind of experiment: compound microarray binding of lysate hLAP1 – cell lysate, small-molecule microarray, COS7 lysate, 635/667 nm fluorescence, primary screen (AID 1116). The note with it: 635 nm fluorescence, higher = more signal.
Experiment [20] has as its target Alpha-bungarotoxin (Bungarus multicinctus) (UniProt P60615). Kind of experiment: compounds binding labelled alpha-BTX control protein – biochemical, small-molecule microarray, Alexa647 label, 635/667 nm fluorescence, artefact control for SMM control protein annotation, profiling panel (AID 1117). The note with it: alpha-BTX-A647 binding fluorescence, higher = more signal.

Fibroblast growth factor 10 (Homo sapiens), sequence (O15520 whole entry, looked up): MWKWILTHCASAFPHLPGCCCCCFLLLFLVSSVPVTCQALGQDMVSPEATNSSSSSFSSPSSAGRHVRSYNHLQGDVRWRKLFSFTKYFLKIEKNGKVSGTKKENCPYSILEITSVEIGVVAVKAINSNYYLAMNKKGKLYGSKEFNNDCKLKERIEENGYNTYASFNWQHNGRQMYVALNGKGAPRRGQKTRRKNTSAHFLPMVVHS
Epidermal growth factor receptor (Homo sapiens), sequence (P00533 whole entry, looked up): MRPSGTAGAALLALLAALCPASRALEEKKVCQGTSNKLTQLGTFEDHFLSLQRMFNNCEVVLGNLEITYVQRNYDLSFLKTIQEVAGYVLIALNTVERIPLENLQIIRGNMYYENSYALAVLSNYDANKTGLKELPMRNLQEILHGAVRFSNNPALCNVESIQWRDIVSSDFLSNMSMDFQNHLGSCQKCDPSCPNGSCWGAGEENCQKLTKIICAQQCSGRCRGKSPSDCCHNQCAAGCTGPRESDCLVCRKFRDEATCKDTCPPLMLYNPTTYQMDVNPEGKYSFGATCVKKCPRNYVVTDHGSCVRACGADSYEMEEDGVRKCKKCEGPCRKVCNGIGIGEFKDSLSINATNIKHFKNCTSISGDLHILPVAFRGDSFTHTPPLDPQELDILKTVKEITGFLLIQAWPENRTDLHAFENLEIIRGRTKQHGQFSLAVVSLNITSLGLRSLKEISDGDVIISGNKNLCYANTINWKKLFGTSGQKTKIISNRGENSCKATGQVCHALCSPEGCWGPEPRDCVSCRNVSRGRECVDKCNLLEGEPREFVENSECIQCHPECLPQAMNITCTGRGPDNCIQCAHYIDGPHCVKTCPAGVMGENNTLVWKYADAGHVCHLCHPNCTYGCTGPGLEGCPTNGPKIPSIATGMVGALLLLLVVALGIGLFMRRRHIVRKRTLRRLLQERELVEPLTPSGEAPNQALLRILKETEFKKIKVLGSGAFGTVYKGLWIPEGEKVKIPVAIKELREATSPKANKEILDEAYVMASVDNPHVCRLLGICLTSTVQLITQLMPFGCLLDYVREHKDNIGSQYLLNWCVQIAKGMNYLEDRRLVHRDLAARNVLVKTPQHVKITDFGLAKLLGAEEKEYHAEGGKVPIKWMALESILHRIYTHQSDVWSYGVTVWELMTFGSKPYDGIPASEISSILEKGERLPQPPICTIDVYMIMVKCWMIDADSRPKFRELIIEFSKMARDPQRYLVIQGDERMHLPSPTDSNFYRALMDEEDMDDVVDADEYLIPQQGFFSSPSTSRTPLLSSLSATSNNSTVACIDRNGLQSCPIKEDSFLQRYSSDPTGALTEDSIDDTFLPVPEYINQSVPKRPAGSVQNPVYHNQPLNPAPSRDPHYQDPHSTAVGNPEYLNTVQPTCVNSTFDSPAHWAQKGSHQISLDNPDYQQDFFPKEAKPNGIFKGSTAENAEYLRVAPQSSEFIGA
Alpha-bungarotoxin (Bungarus multicinctus), sequence (P60615 whole entry, looked up): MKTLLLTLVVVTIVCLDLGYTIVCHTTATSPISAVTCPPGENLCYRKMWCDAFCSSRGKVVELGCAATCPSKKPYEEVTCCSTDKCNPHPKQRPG
Torsin-1A-interacting protein 1 (Homo sapiens), sequence (Q5JTV8 whole entry, looked up): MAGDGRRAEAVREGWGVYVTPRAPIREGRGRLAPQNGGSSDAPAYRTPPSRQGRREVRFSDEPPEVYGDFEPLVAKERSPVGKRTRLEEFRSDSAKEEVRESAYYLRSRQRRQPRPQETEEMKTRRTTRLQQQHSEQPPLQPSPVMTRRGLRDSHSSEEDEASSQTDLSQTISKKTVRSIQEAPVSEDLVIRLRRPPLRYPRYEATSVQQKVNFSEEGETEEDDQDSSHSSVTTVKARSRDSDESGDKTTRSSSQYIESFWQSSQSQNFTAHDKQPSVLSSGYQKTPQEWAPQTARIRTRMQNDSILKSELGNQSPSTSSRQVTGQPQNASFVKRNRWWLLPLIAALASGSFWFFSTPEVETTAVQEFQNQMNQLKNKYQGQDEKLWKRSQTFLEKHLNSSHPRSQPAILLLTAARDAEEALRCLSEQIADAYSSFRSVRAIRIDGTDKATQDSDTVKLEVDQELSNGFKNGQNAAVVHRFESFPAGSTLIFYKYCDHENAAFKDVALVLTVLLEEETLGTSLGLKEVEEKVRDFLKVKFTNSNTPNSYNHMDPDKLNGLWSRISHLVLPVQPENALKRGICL
Left-right determination factor 2 (Homo sapiens), sequence (O00292 whole entry, looked up): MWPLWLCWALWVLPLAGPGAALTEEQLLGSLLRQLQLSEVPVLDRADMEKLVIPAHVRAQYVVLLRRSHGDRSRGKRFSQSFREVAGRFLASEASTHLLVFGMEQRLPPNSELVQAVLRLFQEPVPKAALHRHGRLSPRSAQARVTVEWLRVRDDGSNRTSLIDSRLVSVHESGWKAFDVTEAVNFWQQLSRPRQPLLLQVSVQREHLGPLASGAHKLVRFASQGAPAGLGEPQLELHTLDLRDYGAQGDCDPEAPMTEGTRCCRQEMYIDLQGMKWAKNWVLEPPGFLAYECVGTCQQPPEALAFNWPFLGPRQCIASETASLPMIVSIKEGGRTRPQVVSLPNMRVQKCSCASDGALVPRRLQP

Consider `CC(C)[Si](C#Cc1ccccc1)(O[C@H](c1ccccc1)c1cn(Cc2ccccc2)nn1)C(C)C`, for which the composite z-score is 1.56 in experiment [1]; 0.191 in experiment [2]; -0.386 in experiment [3]; 0.785 in experiment [5]; 1.06 in experiment [6]; 0.726 in experiment [7]. In addition, the composite z-score in experiment [8] is 1.49; in experiment [9] it was 1.86; in [10], -0.165; in experiment [11], 0.657; in [13], 0.0441; in experiment [14], -0.49. The composite z-score in experiment [15] was -1.67; in experiment [16], -0.169; in experiment [17], -0.138; in experiment [18], -0.138; in [19], 0.567; in experiment [20], 0.579. Further, the z-score is -1.97 (inactive) in [4] and 0.167 in experiment [12].

Regarding `COC(=O)[C@@]1(Cc2ccc(F)cc2)[C@H]2c3cc(C(=O)N4CCCC4)n(C[C@H](O)CO)c3C[C@H]2CN1C(=O)c1ccccc1`, the composite z-score is 0.543 in experiment [1]; 1.48 in experiment [2]; 0.609 in [3]; 0.0396 in [5]; 0.094 in experiment [6]; -0.0057 in experiment [7]. The composite z-score in experiment [8] is 0.111; in experiment [9], 0.145; in [10], 0.549; in experiment [11] it was 0.0716; in experiment [13], -0.358; in [14], 2.69. Further, the composite z-score is 1.27 in experiment [15]; 0.429 in experiment [16]; 1.41 in experiment [17]; 2.28 in [18]; 2.35 in [19]; 0.185 in [20]. Also, the z-score was 0.749 (inactive) in experiment [4] and -0.948 in experiment [12].

Regarding `C=CC[C@H](O)c1ccc(O)c(F)c1`, the composite z-score in experiment [1] was 0.399; in [2], -0.727; in experiment [3] it was 0.328; in [5], -0.809; in experiment [6], -1.13; in experiment [7], -1.23. Further, the composite z-score in [8] was -0.418; in experiment [9], -1.97; in experiment [10], -2.89; in experiment [11], -2.12; in experiment [13], -1.13; in [14], -0.829. In addition, the composite z-score in [15] was -0.589; in [16], -0.229; in [17], -0.138; in [18], -0.537; in [19] it was -0.992; in [20], -0.328. Besides, the z-score in [4] is -0.339 (inactive); in experiment [12] it was -1.74.

In the case of `Cc1ccc(N2C(=O)c3ccccc3[C@@H](C(=O)NCCN3CCOCC3)[C@@H]2c2ccc(CO)cc2)nc1`, the composite z-score in experiment [1] is 1.25; in experiment [2] it was 0.0086; in experiment [3] it was 0.685; in experiment [5], -0.329; in [6], -1.09; in experiment [7], -0.914. Further, the composite z-score was -0.799 in experiment [8]; -0.459 in [9]; -0.382 in experiment [10]; 0.113 in [11]; -1.29 in experiment [13]; -0.287 in experiment [14]. The composite z-score in [15] is 0.609; in [16], -0.1; in experiment [17], -0.214; in experiment [18] it was -0.434; in [19], -1.3; in experiment [20], -0.843. Besides, the z-score in experiment [4] is 0.17 (inactive); in experiment [12], 0.193.

Regarding `O=C1c2ccccc2[C@@]2(Cc3ccccc3N(CC(F)(F)F)C2=O)[C@H](c2ccc(CO)cc2)N1Cc1ccccc1`, the composite z-score in experiment [1] was -0.33; in [2], -0.449; in [3], -0.419; in [5], -0.0636; in experiment [6], 0.387; in experiment [7] it was -0.171. Moreover, the composite z-score was 0.766 in experiment [8]; 0.309 in [9]; 1.32 in experiment [10]; -0.143 in experiment [11]; 0.2 in [13]; -0.469 in [14]. In addition, the composite z-score in experiment [15] was 0.457; in [16], 0.0371; in experiment [17] it was 0.0178; in [18], -0.238; in [19] it was -0.131; in experiment [20], -0.0056. Also, the z-score in experiment [4] is -0.719 (inactive); in experiment [12], -1.22.
